According to the supplement of paper PMC10849652:
Of roughly 7,900 targets only a part is listed; those with a hit were picked by preference. About 0.6% of all pairs of compound and target were hits. A number with no mark means an inactive call.

Tests used:
Experiment in all cases: log2 fold change, soluble protein after heating vs DMSO (PISA); higher = thermal stabilisation; K562 cells, 10 uM, 30 min; active = over 0.2 and 3.5 SD of the protein, either way, in both replicates (recomputed)
erlotinib = compound: C#Cc1cccc(Nc2ncnc3cc(OCCOC)c(OCCOC)cc23)c1 [erlotinib]
Summary of the method: (§1)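 Soluble protein was defined as the supernatant after 21,000xg for 90 min. It came from K562 cells at 2×10^6 cells/mL given 10 μM compound for 30 min, heated in aliquots for 3 min across 48°C-58°C, pooled, and extracted in PBS with 0.5% NP-40 at 4°C, and was quantified by TMTpro 16plex LC-MS/MS with equalised channel sums. Thermal stability against control samples, from duplicates, is reported as log2 fold change.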

[1] = compound: C/C(=N\NC(=O)C1=CC(=CC=C1)S(=O)(=O)N2CCOCC2)/C3=C(C=CC(=C3)Cl)O
Summary of the method: as §1

[2] = compound: C1=CC(=C(C=C1Cl)C2=NC3=NC=CN=C3C(=N2)NC4=CC=NC=C4)F
Summary of the method: as §1

[3] = compound: C1=CC(=CC=C1C2=NC3=C(N2)C=C(C=C3)C(=O)N)OC4=CC=C(C=C4)Cl
Summary of the method: as §1

[4] = compound: C1=CC2=C(C=CC(=C2)/C=C\3/C(=O)NC(=NCC4=CC=CS4)S3)N=C1
Summary of the method: as §1

[5] = compound: C1=CC=C2C(=C1)C3=NNC4=CC=CC(=C43)C2=O
Summary of the method: as §1

[6] = compound: C1CCN(C1)C(=O)NC2=CC=CC(=C2)NC3=NC=C(C(=N3)NCCC4=CN=CN4)Br
Summary of the method: as §1

[7] = compound: C1CN(CCC1(CC2=CC=C(C=C2)Cl)N)C3=NC=NC4=C3C=CN4
Summary of the method: as §1

IRAK-1-4 Inhibitor I = compound: C1COCCN1CCN2C3=CC=CC=C3N=C2NC(=O)C4=CC(=CC=C4)[N+](=O)[O-] [IRAK-1-4 Inhibitor I]
Summary of the method: as §1

[8] = compound: CC(=O)c1cnc2ccc(-c3cc(Cl)c(O)c(Cl)c3)nc2c1N[C@H]1CC[C@H](CN(C)C)CC1
Summary of the method: as §1

[9] = compound: CC(C)(O)CC(=O)NCCn1ccc2ncnc(Nc3ccc(Oc4cccc(C(F)(F)F)c4)c(Cl)c3)c21
Summary of the method: as §1

[10] = compound: CC(C)C1=C2N=C(C=C(N2N=C1)NCC3=CC=CC=C3)NCCCCCCN
Summary of the method: as §1

pinometostat = compound: CC(C)N(C[C@H]1O[C@@H](n2cnc3c(N)ncnc32)[C@H](O)[C@@H]1O)[C@H]1C[C@@H](CCc2nc3cc(C(C)(C)C)ccc3[nH]2)C1 [pinometostat]
Summary of the method: as §1

[11] = compound: CC1=C(C(CC(=O)N1)C2=CC=C(C=C2)C(F)(F)F)C(=O)NC3=C(C=C4C(=C3)C=NN4)F
Summary of the method: as §1

[12] = compound: CC1=C(C2=C(C=C1)C(=O)C3=CC=CC=C3N2CCCN)C
Summary of the method: as §1

[13] = compound: C1=CC=C(C=C1)C2=NC(=C(N2)C3=CC=NC=C3)C4=CC(=C(C=C4)Cl)O
Summary of the method: as §1

ralimetinib = compound: CC(C)(C)Cn1c(N)nc2ccc(-c3[nH]c(C(C)(C)C)nc3-c3ccc(F)cc3)nc21 [ralimetinib]
Summary of the method: as §1

[14] = compound: CC(C)C[C@@H](C=O)NC(=O)[C@H](CC(C)C)NC(=O)[C@H](CC(C)C)NC(=O)OCc1ccccc1
Summary of the method: as §1

[15] = compound: C1=CC2=NC=CN=C2C=C1/C=C/3\C(=O)NC(=O)S3
Summary of the method: as §1

ibrutinib = compound: C=CC(=O)N1CCC[C@@H](n2nc(-c3ccc(Oc4ccccc4)cc3)c3c(N)ncnc32)C1 [ibrutinib]
Summary of the method: as §1

Sequence of UniProt Q15759 (Q15759 whole entry, looked up): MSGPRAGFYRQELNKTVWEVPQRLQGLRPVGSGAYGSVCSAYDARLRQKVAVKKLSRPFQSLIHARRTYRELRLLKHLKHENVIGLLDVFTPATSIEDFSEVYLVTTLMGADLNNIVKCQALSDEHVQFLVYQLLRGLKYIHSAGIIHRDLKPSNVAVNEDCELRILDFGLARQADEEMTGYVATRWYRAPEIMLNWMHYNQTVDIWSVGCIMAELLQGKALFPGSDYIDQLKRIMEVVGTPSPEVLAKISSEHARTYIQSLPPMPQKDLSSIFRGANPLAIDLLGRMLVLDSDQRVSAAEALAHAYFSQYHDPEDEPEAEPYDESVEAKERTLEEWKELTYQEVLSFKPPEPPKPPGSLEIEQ
Sequence of UniProt Q12851 (Q12851 whole entry, looked up): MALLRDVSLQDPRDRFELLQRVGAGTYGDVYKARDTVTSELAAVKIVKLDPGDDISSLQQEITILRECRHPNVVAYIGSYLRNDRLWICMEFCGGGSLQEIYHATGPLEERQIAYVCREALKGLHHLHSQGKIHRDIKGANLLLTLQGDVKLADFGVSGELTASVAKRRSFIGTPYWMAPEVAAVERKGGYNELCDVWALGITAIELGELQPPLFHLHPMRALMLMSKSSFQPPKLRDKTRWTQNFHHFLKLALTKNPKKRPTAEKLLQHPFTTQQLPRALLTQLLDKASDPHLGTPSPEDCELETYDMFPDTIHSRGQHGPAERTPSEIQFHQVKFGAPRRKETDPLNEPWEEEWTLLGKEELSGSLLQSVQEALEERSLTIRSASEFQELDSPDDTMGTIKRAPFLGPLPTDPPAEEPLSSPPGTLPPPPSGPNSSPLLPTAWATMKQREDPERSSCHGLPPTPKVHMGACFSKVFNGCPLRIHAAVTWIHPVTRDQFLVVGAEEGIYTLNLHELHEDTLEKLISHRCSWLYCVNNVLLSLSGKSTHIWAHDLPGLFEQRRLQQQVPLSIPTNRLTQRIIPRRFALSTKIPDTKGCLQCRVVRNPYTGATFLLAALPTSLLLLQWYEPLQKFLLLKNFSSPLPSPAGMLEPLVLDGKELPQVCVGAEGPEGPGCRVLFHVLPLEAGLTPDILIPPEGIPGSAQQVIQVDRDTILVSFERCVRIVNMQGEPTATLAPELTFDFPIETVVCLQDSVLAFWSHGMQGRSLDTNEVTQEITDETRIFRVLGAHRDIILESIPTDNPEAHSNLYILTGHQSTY
Sequence of UniProt Q16891 (Q16891 whole entry, looked up): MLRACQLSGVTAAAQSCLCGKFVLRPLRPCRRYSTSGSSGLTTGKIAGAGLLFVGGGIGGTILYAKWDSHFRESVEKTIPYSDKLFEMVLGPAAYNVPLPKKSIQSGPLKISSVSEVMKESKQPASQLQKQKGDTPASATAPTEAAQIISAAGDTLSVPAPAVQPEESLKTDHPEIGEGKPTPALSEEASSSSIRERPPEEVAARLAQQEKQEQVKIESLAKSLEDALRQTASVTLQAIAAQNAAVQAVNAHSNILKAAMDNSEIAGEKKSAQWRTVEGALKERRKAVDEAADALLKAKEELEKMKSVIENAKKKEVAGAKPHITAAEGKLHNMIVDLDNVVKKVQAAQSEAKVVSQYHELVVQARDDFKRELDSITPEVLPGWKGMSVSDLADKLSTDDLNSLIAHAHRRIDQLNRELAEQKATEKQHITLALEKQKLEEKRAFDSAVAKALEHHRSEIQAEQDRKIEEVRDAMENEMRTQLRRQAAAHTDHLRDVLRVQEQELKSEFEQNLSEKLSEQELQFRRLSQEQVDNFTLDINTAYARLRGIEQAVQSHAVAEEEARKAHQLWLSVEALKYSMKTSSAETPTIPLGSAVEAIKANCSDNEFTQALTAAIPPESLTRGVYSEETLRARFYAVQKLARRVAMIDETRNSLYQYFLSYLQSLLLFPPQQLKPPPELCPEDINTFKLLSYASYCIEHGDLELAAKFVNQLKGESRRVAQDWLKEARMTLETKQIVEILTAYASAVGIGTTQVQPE
Sequence of UniProt Q7L590 (Q7L590 whole entry, looked up): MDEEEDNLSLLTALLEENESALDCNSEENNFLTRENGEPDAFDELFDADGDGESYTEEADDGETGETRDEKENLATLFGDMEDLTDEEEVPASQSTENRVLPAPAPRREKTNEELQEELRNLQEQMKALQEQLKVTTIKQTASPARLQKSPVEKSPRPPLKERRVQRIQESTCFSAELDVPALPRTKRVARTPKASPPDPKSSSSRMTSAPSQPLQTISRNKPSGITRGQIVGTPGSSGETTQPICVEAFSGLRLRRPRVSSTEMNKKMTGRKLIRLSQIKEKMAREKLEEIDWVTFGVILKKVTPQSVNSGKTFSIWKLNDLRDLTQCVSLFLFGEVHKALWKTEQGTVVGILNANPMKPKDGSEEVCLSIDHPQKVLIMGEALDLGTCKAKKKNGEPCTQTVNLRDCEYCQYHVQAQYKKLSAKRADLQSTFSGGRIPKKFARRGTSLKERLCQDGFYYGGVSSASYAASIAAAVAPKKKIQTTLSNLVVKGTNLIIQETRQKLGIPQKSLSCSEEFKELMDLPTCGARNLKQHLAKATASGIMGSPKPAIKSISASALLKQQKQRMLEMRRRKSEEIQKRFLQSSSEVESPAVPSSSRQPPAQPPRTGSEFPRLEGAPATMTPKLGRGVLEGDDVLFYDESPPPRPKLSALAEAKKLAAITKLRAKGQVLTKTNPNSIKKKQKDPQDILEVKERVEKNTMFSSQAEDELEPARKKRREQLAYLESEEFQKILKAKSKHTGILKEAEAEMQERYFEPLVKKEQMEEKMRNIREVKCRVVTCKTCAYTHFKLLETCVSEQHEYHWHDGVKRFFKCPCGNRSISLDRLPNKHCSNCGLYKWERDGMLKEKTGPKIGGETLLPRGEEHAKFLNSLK
Sequence of UniProt P08514 (P08514 whole entry, looked up): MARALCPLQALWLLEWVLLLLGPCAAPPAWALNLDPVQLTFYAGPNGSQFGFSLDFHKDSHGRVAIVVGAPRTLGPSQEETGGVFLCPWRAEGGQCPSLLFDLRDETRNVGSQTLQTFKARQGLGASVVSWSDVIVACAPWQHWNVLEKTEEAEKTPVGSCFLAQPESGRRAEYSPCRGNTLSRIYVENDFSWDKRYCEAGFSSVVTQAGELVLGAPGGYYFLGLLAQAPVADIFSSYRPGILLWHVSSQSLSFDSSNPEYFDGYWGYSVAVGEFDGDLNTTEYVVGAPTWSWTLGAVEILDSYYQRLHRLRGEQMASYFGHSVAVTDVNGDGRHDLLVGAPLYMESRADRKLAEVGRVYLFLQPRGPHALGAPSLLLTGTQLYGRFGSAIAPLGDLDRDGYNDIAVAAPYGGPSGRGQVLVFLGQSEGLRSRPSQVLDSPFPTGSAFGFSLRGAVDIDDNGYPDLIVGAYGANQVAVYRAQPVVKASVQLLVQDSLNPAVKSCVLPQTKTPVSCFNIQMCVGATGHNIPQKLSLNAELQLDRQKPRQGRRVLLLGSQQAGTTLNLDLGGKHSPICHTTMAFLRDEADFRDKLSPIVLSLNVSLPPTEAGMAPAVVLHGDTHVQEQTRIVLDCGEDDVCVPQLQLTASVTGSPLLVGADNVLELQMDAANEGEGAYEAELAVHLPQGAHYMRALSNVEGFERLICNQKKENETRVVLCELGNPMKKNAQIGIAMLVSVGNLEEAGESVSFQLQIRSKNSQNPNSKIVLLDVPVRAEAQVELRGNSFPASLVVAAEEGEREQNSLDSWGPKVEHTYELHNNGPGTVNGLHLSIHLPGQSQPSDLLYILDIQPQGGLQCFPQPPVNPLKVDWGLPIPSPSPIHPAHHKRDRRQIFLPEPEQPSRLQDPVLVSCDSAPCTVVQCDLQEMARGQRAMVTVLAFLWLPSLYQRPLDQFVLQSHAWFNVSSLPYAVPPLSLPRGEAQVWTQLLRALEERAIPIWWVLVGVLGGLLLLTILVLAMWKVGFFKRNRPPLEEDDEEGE
Sequence of UniProt Q92585 (Q92585 whole entry, looked up): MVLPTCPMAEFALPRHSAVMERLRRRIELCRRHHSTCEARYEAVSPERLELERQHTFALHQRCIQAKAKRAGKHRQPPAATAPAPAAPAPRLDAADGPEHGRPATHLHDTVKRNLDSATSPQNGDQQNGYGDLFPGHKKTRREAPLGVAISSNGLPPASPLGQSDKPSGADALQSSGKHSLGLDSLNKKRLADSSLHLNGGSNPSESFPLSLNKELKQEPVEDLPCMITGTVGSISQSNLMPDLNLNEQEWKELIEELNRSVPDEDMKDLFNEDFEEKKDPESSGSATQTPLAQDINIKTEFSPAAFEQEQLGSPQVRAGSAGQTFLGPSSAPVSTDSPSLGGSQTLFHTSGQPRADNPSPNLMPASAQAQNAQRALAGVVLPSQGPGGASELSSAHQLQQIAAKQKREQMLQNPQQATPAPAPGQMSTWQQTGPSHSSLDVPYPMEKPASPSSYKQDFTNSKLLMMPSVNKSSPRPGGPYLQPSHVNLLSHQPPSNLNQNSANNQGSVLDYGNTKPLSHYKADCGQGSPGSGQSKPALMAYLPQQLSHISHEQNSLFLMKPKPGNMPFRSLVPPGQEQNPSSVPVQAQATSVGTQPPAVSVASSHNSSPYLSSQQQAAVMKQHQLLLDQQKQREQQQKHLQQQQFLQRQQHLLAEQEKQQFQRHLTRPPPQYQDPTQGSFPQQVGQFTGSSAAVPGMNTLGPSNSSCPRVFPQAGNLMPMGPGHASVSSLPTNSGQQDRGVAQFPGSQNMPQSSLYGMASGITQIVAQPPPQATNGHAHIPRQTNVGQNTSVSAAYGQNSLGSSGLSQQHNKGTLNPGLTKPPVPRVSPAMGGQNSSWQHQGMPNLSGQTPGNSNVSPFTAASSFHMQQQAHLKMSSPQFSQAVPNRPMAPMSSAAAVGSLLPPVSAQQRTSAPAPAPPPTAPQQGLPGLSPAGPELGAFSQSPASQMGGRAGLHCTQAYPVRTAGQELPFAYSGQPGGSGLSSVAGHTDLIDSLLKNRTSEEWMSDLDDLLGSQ
Sequence of UniProt Q9NX70 (Q9NX70 whole entry, looked up): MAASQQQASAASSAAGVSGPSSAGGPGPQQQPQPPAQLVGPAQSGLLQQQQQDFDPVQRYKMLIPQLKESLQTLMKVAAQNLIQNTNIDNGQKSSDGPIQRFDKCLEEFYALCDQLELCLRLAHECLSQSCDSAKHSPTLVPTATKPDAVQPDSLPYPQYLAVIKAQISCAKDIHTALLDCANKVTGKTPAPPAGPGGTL

Row | Target | log2 fold change (erlotinib) | log2 fold change [1] | log2 fold change [2] | log2 fold change [3] | log2 fold change [4] | log2 fold change [5] | log2 fold change [6] | log2 fold change [7] | log2 fold change (IRAK-1-4 Inhibitor I) | log2 fold change [8] | log2 fold change [9] | log2 fold change [10] | log2 fold change (pinometostat) | log2 fold change [11] | log2 fold change [12] | log2 fold change [13] | log2 fold change (ralimetinib) | log2 fold change [14] | log2 fold change [15] | log2 fold change (ibrutinib)
1 | MAP3K20 isoform 2 (UniProt Q9NYL2) | -0.002 | -0.128 | 0.051 | 0.052 | -0.091 | -0.168 | -0.004 | 0.007 | -0.164 | -0.126 | 0.078 | 0.089 | -0.021 | 0.01 | -0.071 |  |  |  |  | 
2 | LYN isoform 2 (UniProt P07948) | -0.387 | 0.117 | -0.234 | -0.152 | 0.146 | -0.163 |  |  | 0.04 | -0.246 | 0.002 | -0.078 | 0.147 | -0.113 |  |  |  |  |  | 
3 | ITGA2B (UniProt P08514) | -0.046 | -0.051 | 0.023 | 0.06 | -0.023 | -0.133 | 0.065 | -0.13 | -0.045 | -0.045 | -0.172 | 0.462 | -0.064 | 0.099 | -0.121 | 0 | 0.054 | 0.026 |  | 
4 | IMMT isoform 4 (UniProt Q16891) | -0.027 | 0.026 | 0.057 | -0.006 | -0.021 | 0.001 | 0.012 | -0.013 | 0.037 | -0.015 | -0.035 | -0.179 | -0.013 | 0.017 | 0.01 | 0.012 | -0.044 | -0.013 | 0.011 | -0.005
5 | MASTL (UniProt Q96GX5) | 0.008 | 0.045 | 0.026 | -0.015 | -0.076 | 0.007 |  |  | -0.001 | -0.061 | -0.393 (active) | -0.028 | 0.07 | 0.022 |  | -0.087 | 0.001 | 0.138 | 0.124 | -0.008
6 | IP6K1 (UniProt Q92551) | -0.054 | 0.017 | -0.24 | 0 | 0.25 | 0.142 | -0.083 | 0.067 |  | -0.154 | -0.295 | -0.667 (active) |  |  | 0.095 | -0.088 | -0.159 | 0.069 | -0.025 | 0.05
7 | MAPK11 (UniProt Q15759) | 0.169 |  |  | -0.28 |  |  | -0.56 | 0.309 | -0.22 |  |  | -0.853 | -0.111 |  | 0.103 | 0.744 | 1.47 (active) | -0.091 |  | 
8 | MAML1 (UniProt Q92585) | 0.369 |  | 0.004 | 0.082 |  |  |  |  | 0.117 |  | 0.02 | 0.016 | -0.133 |  |  | -0.004 | 0.013 | -0.043 |  | 
9 | MCM10 (UniProt Q7L590) | -0.066 |  | 0.205 | 0.039 |  |  | -0.153 | 0.125 | 0.096 |  | -0.115 | 0.015 | -0.108 | 0.07 | -0.037 |  |  |  | -0.054 | 0.018
10 | JAK3 (UniProt P52333) | -0.178 |  | 0.062 | -0.013 |  |  | 0.059 | -0.024 | -0.01 |  | -0.045 | 0.072 | -0.082 | 0.009 | -0.089 | -0.207 | -0.184 | -0.043 | 0.021 | -0.052
11 | LAPTM4B (UniProt Q86VI4) | -0.074 |  |  | -0.054 |  |  |  |  |  |  |  | 0.141 |  |  |  |  |  |  | 0.093 | 0.019
12 | LRFN1 (UniProt Q9P244) | 0.059 |  | -0.028 | 0 |  |  | -0.1 | 0.052 | 0.105 |  | 0.073 | 0.107 | 0.029 |  | 0.008 | -0.038 | -0.009 | 0.061 | 0.004 | -0.018
13 | IGFBP3 isoform 2 (UniProt P17936) |  | -0.18 | -0.094 |  | 0.049 | -0.172 | 0.032 | -0.057 | 0.115 | 0.097 | 0.196 |  | -0.004 |  | -0.095 |  |  |  |  | 
14 | MAP4K2 (UniProt Q12851) |  |  |  |  |  |  | -0.413 | -0.172 | 0.073 |  |  |  | 0.113 | 0.003 | 0.021 |  |  |  | -0.122 | -0.071
15 | LDLRAP1 (UniProt Q5SW96) | -0.017 |  |  | 0.252 |  |  |  |  | 0.013 |  |  | -0.541 (active) | 0.318 |  |  | -0.118 | -0.032 | 0.028 | 0.199 | -0.177
16 | MARCHF3 (UniProt Q86UD3) |  |  | -0.188 |  |  |  |  |  |  |  | -0.133 |  |  | -0.058 |  |  |  |  | -0.073 | 0.073
17 | MAPK14 (UniProt Q16539) | 0.238 | 0.106 |  | -0.116 | -0.054 | 0.174 | 0.051 | -0.072 | -0.048 | 0.793 (active) |  | -0.178 | -0.09 | -0.234 | 0.062 | 1.04 (active) | 1.52 (active) | -0.135 | 0.001 | 0.016
18 | MAP4K4 isoform 6 (UniProt O95819) |  |  |  |  |  |  | -0.168 | -0.025 |  |  |  |  |  | -0.033 | 0.143 |  |  |  |  | 
19 | MED29 (UniProt Q9NX70) | -0.016 | 0.008 |  | 0.062 | -0.089 | -0.015 |  |  |  | -0.215 |  | -0.038 |  | -0.08 |  |  |  |  |  | 
